Source: PubChem BioAssay (Tox21)
Unmarked numbers belong to inactive results. Unless noted, calls come from the whole dose curve; as a rule, active = well fitted cell-killing curve with a large enough effect in the repeat runs; inconclusive = weak or mixed curves, or effect the other way; inactive = flat fitted curve, though single readings scatter. Results filed as inconclusive are left out.

Target: Thyrotropin-releasing hormone receptor (Homo sapiens) (UniProt P34981)
Experiment: qHTS assay to identify small molecule antagonists of the thyrotropin-releasing hormone receptor (TRHR) signaling pathway (AID 1346877; active = well fitted inhibition curve with a large enough effect in the repeat runs, not every such curve was filed as active)
Settings: TRHR-HEK293, TRH-induced calcium fluorescence, antagonist mode; series mostly up to 51.3 µM; activity, negative = inhibition: at the top concentration
Method in brief: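 Overnight-plated (18 h, 37 °C) HEK293 cells expressing TRHR were dye-loaded 2 h, treated with compound, then stimulated with TRH at 1 nM final. Fluorescence intensity was captured every second for 3 min.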
% is set by controls: 0 for no effect and ±100 for the full control effect.

Sequence of Thyrotropin-releasing hormone receptor (Homo sapiens) (P34981 whole entry, looked up): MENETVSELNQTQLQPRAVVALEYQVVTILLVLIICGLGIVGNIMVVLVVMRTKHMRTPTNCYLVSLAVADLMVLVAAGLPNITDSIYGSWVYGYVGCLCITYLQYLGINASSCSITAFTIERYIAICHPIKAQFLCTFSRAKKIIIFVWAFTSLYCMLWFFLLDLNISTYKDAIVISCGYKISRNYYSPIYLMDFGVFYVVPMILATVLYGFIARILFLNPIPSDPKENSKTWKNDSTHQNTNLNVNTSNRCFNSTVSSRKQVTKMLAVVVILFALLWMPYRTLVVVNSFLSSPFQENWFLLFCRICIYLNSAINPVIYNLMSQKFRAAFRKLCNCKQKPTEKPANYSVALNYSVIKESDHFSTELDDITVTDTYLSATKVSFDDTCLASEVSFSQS

Compound | activity, negative = inhibition
O=C(O)CCNC(=O)c1ccccc1 | -3.75% [at 23.6 µM]
Nc1nc(=O)n([C@@H]2O[C@H](CO)[C@@H](O)[C@@H]2F)cc1I | -4.76% [at 23.6 µM]
CC(C)CCC(=O)CCC(C)C | -1.06%
CCOC(=O)C(=O)c1csc(NC=O)n1 | 0.151% [at 23.6 µM]
CC(C)C(=O)c1ccccc1 | 3.62%
FC(F)(F)/C(=N\OCC1OCCO1)c1ccc(Cl)cc1 | 5.98%
OCCCCCCCl | -3.33%
CCCCCC(=O)OCC | 6.1%
C=CCOC(=O)c1ccc(C(=O)OCC=C)c(C(=O)OCC=C)c1 | -3.04%
CCN(CCO)c1cccc(C)c1 | -0.0513%
CCCCCCCCCCCCC | -1.64%
CCC1COC(=O)O1 (stereo not given) | 2.66%
CC1CCC(C(C)(C)S)C(=O)C1 (stereo not given) | 8.33%
CC1=CC[C@H](CC=O)C1(C)C | 2.11%
CCC(O)C(C)(C)C (stereo not given) | -4.54%
O=C(Oc1ccccc1C(=O)O)c1ccccc1O | 1.44% [at 23.6 µM]
CCOC(=O)CC#N | -0.077%
C=CCOCC(CO)(COCC=C)COCC=C | -1.53% [at 23.6 µM]
NC(=O)NC(=O)Cc1ccccc1 | 1.21% [at 23.6 µM]
COc1ccc(NS(=O)(=O)c2ccc(N)cc2)nn1 | 0.456% [at 23.6 µM]
COC(OC)C(C)c1ccccc1 (stereo not given) | 1.74%
O=CN1CCOCC1 | 4.38%
CCc1nccnc1C | 4.04%
CCN(Cc1cccc(S(=O)(=O)O)c1)c1ccccc1 | 2.57%

Target: Thyrotropin-releasing hormone receptor (Homo sapiens) (UniProt P34981)
Experiment: qHTS assay to identify small molecule agonists of the thyrotropin-releasing hormone receptor (TRHR) signaling pathway (AID 1346891; calls by dose curve;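 note: HEK293 cells expressing TRHR with calcium dye readout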)
Settings: TRHR-HEK293 calcium fluorescence, agonist mode; series mostly up to 57.6 µM; activation: at the top concentration
Method in brief: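 In 1536-format, 1500 TRHR-Hek293 cells per well grew 18 h, took up calcium dye for 2 h at 37 °C, received compound, and were read kinetically; 15-point titrations, triplicates.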

Compound | activation
O=C(O)CCNC(=O)c1ccccc1 | 0.333% [at 26.5 µM]
Nc1nc(=O)n([C@@H]2O[C@H](CO)[C@@H](O)[C@@H]2F)cc1I | -0.256% [at 26.5 µM]
CC(C)CCC(=O)CCC(C)C | -0.0379%
CCOC(=O)C(=O)c1csc(NC=O)n1 | 0.204% [at 26.5 µM]
CC(C)C(=O)c1ccccc1 | -0.261%
FC(F)(F)/C(=N\OCC1OCCO1)c1ccc(Cl)cc1 | 1.23%
OCCCCCCCl | -0.267%
CCCCCC(=O)OCC | 0.193%
C=CCOC(=O)c1ccc(C(=O)OCC=C)c(C(=O)OCC=C)c1 | 0.184%
CCN(CCO)c1cccc(C)c1 | -0.366%
CCCCCCCCCCCCC | -0.153%
CCC1COC(=O)O1 (stereo not given) | 0.0561%
CC1CCC(C(C)(C)S)C(=O)C1 (stereo not given) | -0.016%
CC1=CC[C@H](CC=O)C1(C)C | -0.316%
CCC(O)C(C)(C)C (stereo not given) | -0.453%
O=C(Oc1ccccc1C(=O)O)c1ccccc1O | -0.41% [at 26.5 µM]
CCOC(=O)CC#N | -0.0304%
C=CCOCC(CO)(COCC=C)COCC=C | -0.19% [at 26.5 µM]
NC(=O)NC(=O)Cc1ccccc1 | -0.624% [at 26.5 µM]
COc1ccc(NS(=O)(=O)c2ccc(N)cc2)nn1 | -0.393% [at 26.5 µM]
COC(OC)C(C)c1ccccc1 (stereo not given) | -0.371%
O=CN1CCOCC1 | -1.16%
CCc1nccnc1C | 0.171%
CCN(Cc1cccc(S(=O)(=O)O)c1)c1ccccc1 | -0.253%

System: not listed separately
Experiment: Human pregnane X receptor (PXR) small molecule agonists, qHTS cell viability counter screen (AID 1346977); note: nearly all actives have a fitted effect of over 50% in size
Settings: PXR-Luc HepG2 viability, CellTiter-Fluor, 24 h; series mostly up to 92.4 µM; activity change, negative = cytotoxicity: at the top concentration
Method in brief: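 Readout is CellTiter-Fluor fluorescence from PXR-Luc HepG2 cells. Plated cells rested 5hr, then were treated with compounds for 24hr at 37C and 5% CO2, with reagent present during the last hour.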

Compound | activity change, negative = cytotoxicity
OC[C@@H](O)[C@H](O)[C@@H](O)[C@@H](O)CO | -1.03%
CCCCCCCC/C=C\CCCCCCCC(=O)OC[C@@H](O)[C@H]1OC[C@H](O)[C@H]1O | 19%
O=C(O)CCNC(=O)c1ccccc1 | -1.15% [at 42.5 µM]
Nc1nc(=O)n([C@@H]2O[C@H](CO)[C@@H](O)[C@@H]2F)cc1I | 10.8% [at 42.5 µM]
CC(C)CCC(=O)CCC(C)C | -19.8%
CCOC(=O)C(=O)c1csc(NC=O)n1 | 7.71% [at 42.5 µM]
CC(C)C(=O)c1ccccc1 | 9.95%
FC(F)(F)/C(=N\OCC1OCCO1)c1ccc(Cl)cc1 | -0.357%
OCCCCCCCl | 2.29%
CCCCCC(=O)OCC | 6.49%
CN=C(NC#N)NCCSCc1csc(N=C(N)N)n1 | -13.9% [at 42.5 µM]
CCCCCCCCOC(C)=O | 1.41%
C=CCOC(=O)c1ccc(C(=O)OCC=C)c(C(=O)OCC=C)c1 | -4.21%
CC(C)COC(=O)/C=C/c1ccccc1 | -1.25%
CCN(CCO)c1cccc(C)c1 | 9.61%
C[N+](C)(C)CC(O)CCl (stereo not given) | 3.94%
CCCCCCCCCCCCC | 0.324%
Nc1ccc(S(=O)(=O)Nc2ccccn2)cc1 | 1.87% [at 42.5 µM]
CCCCCCCCCCC | -6.01%

Compound | activity change, negative = cytotoxicity
CC1CCC(C(C)(C)S)C(=O)C1 (stereo not given) | 12.6%
CC1=CC[C@H](CC=O)C1(C)C | 7.89%
CCCCOC(=O)[C@@H](C)Oc1ccc(Oc2ccc(C(F)(F)F)cn2)cc1 | 1.71%
CCC(O)C(C)(C)C (stereo not given) | -9.45%
O=C(Oc1ccccc1C(=O)O)c1ccccc1O | 0.359% [at 42.5 µM]
CCOC(=O)CC#N | 0.238%
C=CCOCC(CO)(COCC=C)COCC=C | 4.28% [at 42.5 µM]
NC(=O)NC(=O)Cc1ccccc1 | 3.32% [at 42.5 µM]
O=C1CC[C@H](C(=O)N2CCCCC2)N1 | -11.4% [at 42.5 µM]
COc1ccc(NS(=O)(=O)c2ccc(N)cc2)nn1 | 14.8% [at 42.5 µM]
COC(OC)C(C)c1ccccc1 (stereo not given) | 16.3%
CC(=O)c1ccc2c(c1)CCCC2 | 3.16%
O=CN1CCOCC1 | 4.84%
CN[C@@H]1[C@H](O)[C@H](NC)[C@H]2O[C@@]3(O)C(=O)C[C@@H](C)O[C@H]3O[C@@H]2[C@H]1O | 16.7% [at 42.5 µM]
COC(/C=C(\C)CCC=C(C)C)OC | 11%
C[C@H](CCC(=O)O)[C@H]1CC[C@H]2[C@@H]3[C@H](O)C[C@@H]4C[C@H](O)CC[C@]4(C)[C@H]3C[C@H](O)[C@]12C | 2.57% [at 42.5 µM]
CCc1nccnc1C | -0.375%
CCN(Cc1cccc(S(=O)(=O)O)c1)c1ccccc1 | 12.6%
